# Experimental data published in the supplement of paper PMC8728848.
# This is one part of a sample in which the strongest signals are shown more often than they occur.
# B1: FGF1 (Homo sapiens), P05230 (protein)
# chain: MAEGEITTFTALTEKFNLPPGNYKKPKLLYSNGGHFLRILPDGTVDGTRDRSDQHIQLQLSAESVGEVYIKSTETGQYLAMTDGLLYGSQTPNEECLFLERLEENHYNTYISKHAEKNWFVGLKKNGSCKRGPRTHYGQAILFLPLPASSED
# How the values were obtained:
# Assay in all cases: glycan array binding signal (z-score within array); higher = stronger binding
# Settings in all cases: glycan notation: IUPAC condensed, linker removed
# [1] = target: Fuc(a1-2)Gal(b1-3)GlcNAc(b1-2)Man(a1-3)[Fuc(a1-2)Gal(b1-3)GlcNAc(b1-2)Man(a1-6)]Man(b1-4)GlcNAc(b1-4)[Fuc(a1-6)]GlcNAc
# Method in brief: (§1)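 Arrays were curated from the Consortium for Functional Glycomics database, 3228 in total, and kept only where the protein sequence was available. Binding is expressed as a within-array Z-score. This score was averaged across arrays of the same protein sequence at different concentrations or buffers and across linkers, and negative values can be read as non-binding.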
# [2] = target: Fuc(a1-2)Gal(b1-3)[Fuc(a1-4)]GlcNAc(b1-2)Man(a1-3)[Fuc(a1-2)Gal(b1-3)[Fuc(a1-4)]GlcNAc(b1-2)Man(a1-3)]Man(b1-4)GlcNAc(b1-4)GlcNAc
# Method in brief: as §1
# Fuc(a1-2)Gal(b1-4)Glc = target: Fuc(a1-2)Gal(b1-4)Glc
# Method in brief: as §1
# [3] = target: Fuc(a1-2)Gal(b1-4)GlcNAc(b1-3)GalNAc
# Method in brief: as §1
# Fuc(a1-2)Gal6S(b1-4)Glc = target: Fuc(a1-2)Gal6S(b1-4)Glc
# Method in brief: as §1
# [4] = target: Fuc(a1-2)Gal6S(b1-4)Glc6S
# Method in brief: as §1
# [5] = target: Fuc(a1-2)[GalNAc(a1-3)]Gal(b1-4)GlcNAc(b1-3)GalNAc
# Method in brief: as §1
# [6] = target: Fuc(a1-3)[Gal(b1-4)]GlcNAc(b1-6)GalNAc
# Method in brief: as §1
# [7] = target: Fuc(a1-3)[Gal3S(b1-4)]GlcNAc6S
# Method in brief: as §1
# [8] = target: Gal(a1-3)Gal(b1-3)GlcNAc(b1-3)GalNAc
# Method in brief: as §1
# [9] = target: Gal(a1-3)Gal(b1-3)[Fuc(a1-4)]GlcNAc(b1-2)Man(a1-3)[Gal(a1-3)Gal(b1-3)[Fuc(a1-4)]GlcNAc(b1-2)Man(a1-6)]Man(b1-4)GlcNAc(b1-4)GlcNAc
# Method in brief: as §1
# [10] = target: Gal(a1-3)Gal(b1-4)GlcNAc(b1-3)GalNAc
# Method in brief: as §1
# Gal(a1-4)Gal(b1-4)GlcNAc = target: Gal(a1-4)Gal(b1-4)GlcNAc
# Method in brief: as §1
# [11] = target: Gal(a1-4)Gal(b1-4)GlcNAc(b1-3)Gal(b1-4)Glc
# Method in brief: as §1
# [12] = target: Gal(b1-3)[Fuc(a1-4)]GlcNAc(b1-2)Man
# Method in brief: as §1
# [13] = target: Gal(b1-3)[Fuc(a1-4)]GlcNAc(b1-2)Man(a1-3)[Gal(b1-3)[Fuc(a1-4)]GlcNAc(b1-2)Man(a1-6)]Man(b1-4)GlcNAc(b1-4)[Fuc(a1-6)]GlcNAc
# Method in brief: as §1
# [14] = target: Gal(b1-4)GalNAc(a1-3)[Fuc(a1-2)]Gal(b1-4)GlcNAc
# Method in brief: as §1
# Gal(b1-4)GlcNAc = target: Gal(b1-4)GlcNAc
# Method in brief: as §1
# [15] = target: Gal(b1-4)GlcNAc(a1-6)Gal(b1-4)GlcNAc
# Method in brief: as §1
# [16] = target: Gal(b1-4)GlcNAc(b1-3)Gal(b1-4)GlcNAc(b1-3)Gal(b1-4)GlcNAc(b1-2)Man(a1-3)[Gal(b1-4)GlcNAc(b1-3)Gal(b1-4)GlcNAc(b1-3)Gal(b1-4)GlcNAc(b1-2)Man(a1-6)]Man(b1-4)GlcNAc(b1-4)[Fuc(a1-6)]GlcNAc
# Method in brief: as §1
# [17] = target: Gal(b1-4)GlcNAc(b1-3)Gal(b1-4)GlcNAc(b1-3)Gal(b1-4)GlcNAc(b1-3)Gal(b1-4)GlcNAc(b1-2)Man(a1-3)[Gal(b1-4)GlcNAc(b1-3)Gal(b1-4)GlcNAc(b1-3)Gal(b1-4)GlcNAc(b1-3)Gal(b1-4)GlcNAc(b1-2)Man(a1-6)]Man(b1-4)GlcNAc(b1-4)[Fuc(a1-6)]GlcNAc
# Method in brief: as §1
# [18] = target: Gal(b1-4)GlcNAc(b1-3)Gal(b1-4)GlcNAc(b1-3)[Gal(b1-4)GlcNAc(b1-3)Gal(b1-4)GlcNAc(b1-6)]GalNAc
# Method in brief: as §1
# [19] = target: Gal3S(b1-3)[Fuc(a1-4)]GlcNAc
# Method in brief: as §1
# Gal3S(b1-4)Glc = target: Gal3S(b1-4)Glc
# Method in brief: as §1
# Gal3S6S(b1-4)GlcNAc6S = target: Gal3S6S(b1-4)GlcNAc6S
# Method in brief: as §1
# [20] = target: GalNAc(b1-4)GlcNAc(b1-2)Man(a1-3)[GalNAc(b1-4)GlcNAc(b1-2)Man(a1-6)]Man(b1-4)GlcNAc(b1-4)GlcNAc
# Method in brief: as §1
# GalNAc(b1-4)GlcNAc6S = target: GalNAc(b1-4)GlcNAc6S
# Method in brief: as §1
# [21] = target: GlcNAc(a1-4)Gal(b1-4)GalNAc
# Method in brief: as §1
# [22] = target: GlcNAc(a1-4)Gal(b1-4)GlcNAc(b1-3)Gal(b1-4)[Fuc(a1-3)]GlcNAc(b1-3)Gal(b1-4)[Fuc(a1-3)]GlcNAc
# Method in brief: as §1
# [23] = target: GlcNAc(b1-2)[GlcNAc(b1-4)]Man(a1-3)[GlcNAc(b1-4)][GlcNAc(b1-2)[GlcNAc(b1-6)]Man(a1-6)]Man(b1-4)GlcNAc(b1-4)GlcNAc
# Method in brief: as §1
binder,measurement,setting,value
B1,glycan array binding signal (z-score),[1],0.366
same,glycan array binding signal (z-score),[2],2.84
same,glycan array binding signal (z-score),Fuc(a1-2)Gal(b1-4)Glc,-0.358
same,glycan array binding signal (z-score),[3],1.33
same,glycan array binding signal (z-score),Fuc(a1-2)Gal6S(b1-4)Glc,0.397
same,glycan array binding signal (z-score),[4],0.797
same,glycan array binding signal (z-score),[5],-0.242
same,glycan array binding signal (z-score),[6],1.04
same,glycan array binding signal (z-score),[7],1.09
same,glycan array binding signal (z-score),[8],0.646
same,glycan array binding signal (z-score),[9],3.56
same,glycan array binding signal (z-score),[10],-0.582
same,glycan array binding signal (z-score),Gal(a1-4)Gal(b1-4)GlcNAc,0.333
same,glycan array binding signal (z-score),[11],0.423
same,glycan array binding signal (z-score),[12],3.59
same,glycan array binding signal (z-score),[13],3.02
same,glycan array binding signal (z-score),[14],-0.949
same,glycan array binding signal (z-score),Gal(b1-4)GlcNAc,-0.031
same,glycan array binding signal (z-score),[15],-0.827
same,glycan array binding signal (z-score),[16],2.98
same,glycan array binding signal (z-score),[17],1.05
same,glycan array binding signal (z-score),[18],1.64
same,glycan array binding signal (z-score),[19],3.14
same,glycan array binding signal (z-score),Gal3S(b1-4)Glc,-0.046
same,glycan array binding signal (z-score),Gal3S6S(b1-4)GlcNAc6S,1.04
same,glycan array binding signal (z-score),[20],6.98
same,glycan array binding signal (z-score),GalNAc(b1-4)GlcNAc6S,-0.848
same,glycan array binding signal (z-score),[21],0.705
same,glycan array binding signal (z-score),[22],1.24
same,glycan array binding signal (z-score),[23],-0.751
